Test results reported in PMC4336329 (PLoS ONE, 2015).
The campaign covered roughly 310,000 compounds. About 14,000 (4.5%) showed an effect of 50% or more. Effects have a minus sign here. The full list was thinned out, with strong results kept by preference.

molecular target: human ether-à-go-go-related gene (hERG) potassium channel (human, UniProt Q12809); test: primary screen, population patch clamp on CHO cells stably expressing hERG; higher = less effect of the substance
Experimental: Briefly, Chinese hamster ovary (CHO) cells stably expressing the hERG channel were dislodged from tissue culture flasks and dispensed into PPC plates. […] During the recording, background leak currents were estimated by a 100 ms step to -80 mV from an initial holding potential of -70 mV and subtracted from the subsequent current measurement. The campaign was conducted in two phases using slight differences in recording protocol. In the first phase, the initial voltage pulse used a 100 ms step to -30 mV from a holding potential of -70 mV, a 2 s conditioning step to +25 mV, and a 2 s test step to -30 mV. During the second phase of the screen, the potential during the conditioning step was raised to +45 mV. In both phases of the campaign, a secondary voltage pulse was applied using the same parameters as the second phase initial pulse. The initial and secondary pulses were applied in the absence of compound, and upon application of 1 μM and 10 μM test concentrations. […]
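Further: peak tail current of the secondary pulse compared with the same well before compound.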

human ether-à-go-go-related gene (hERG) potassium channel, sequence (Q12809 whole entry, looked up): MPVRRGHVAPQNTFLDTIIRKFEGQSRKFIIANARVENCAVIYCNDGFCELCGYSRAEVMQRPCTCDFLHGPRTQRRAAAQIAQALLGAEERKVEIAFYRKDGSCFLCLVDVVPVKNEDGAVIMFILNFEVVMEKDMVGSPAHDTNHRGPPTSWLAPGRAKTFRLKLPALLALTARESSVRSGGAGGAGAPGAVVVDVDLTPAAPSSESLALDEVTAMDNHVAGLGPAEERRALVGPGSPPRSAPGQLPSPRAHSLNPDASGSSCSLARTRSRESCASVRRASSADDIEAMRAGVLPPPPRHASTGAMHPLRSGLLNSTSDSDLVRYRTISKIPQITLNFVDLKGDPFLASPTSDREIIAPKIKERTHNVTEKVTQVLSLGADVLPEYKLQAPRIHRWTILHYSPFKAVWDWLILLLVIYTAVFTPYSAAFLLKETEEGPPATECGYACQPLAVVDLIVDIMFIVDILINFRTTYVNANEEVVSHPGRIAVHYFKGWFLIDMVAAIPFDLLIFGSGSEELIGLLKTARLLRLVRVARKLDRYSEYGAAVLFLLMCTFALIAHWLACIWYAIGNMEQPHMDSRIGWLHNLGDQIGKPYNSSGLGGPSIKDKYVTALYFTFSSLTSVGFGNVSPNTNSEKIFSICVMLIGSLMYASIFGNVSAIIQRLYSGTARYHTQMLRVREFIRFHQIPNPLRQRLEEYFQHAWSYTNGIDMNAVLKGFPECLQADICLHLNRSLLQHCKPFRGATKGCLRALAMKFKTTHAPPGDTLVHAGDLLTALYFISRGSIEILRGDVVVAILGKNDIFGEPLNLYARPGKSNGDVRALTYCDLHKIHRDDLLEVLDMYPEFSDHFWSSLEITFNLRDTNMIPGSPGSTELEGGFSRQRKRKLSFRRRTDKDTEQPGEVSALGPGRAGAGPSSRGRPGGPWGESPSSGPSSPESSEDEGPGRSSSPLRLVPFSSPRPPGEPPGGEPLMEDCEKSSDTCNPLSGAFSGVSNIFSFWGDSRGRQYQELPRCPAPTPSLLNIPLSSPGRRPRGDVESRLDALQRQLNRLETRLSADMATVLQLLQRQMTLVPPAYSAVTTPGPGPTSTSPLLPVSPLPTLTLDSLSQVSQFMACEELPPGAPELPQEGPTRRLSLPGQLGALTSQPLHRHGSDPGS

SMILES	hERG current change (%, negative = inhibition) at 10uM
C=CCc1cc(Cl)ccc1OCCn1ccnc1.O=C(O)C(=O)O	-10.1%
CCc1cccc(C)c1NC(=S)NCc1ccccc1	0.76%
COc1ccc(C2SCC(=O)N2CCc2ccc(OC)c(OC)c2)cc1 (centres unmarked)	-31.3%
Cc1nn(CCCC(=O)NC2CCC(C)CC2)c(=O)c2nn(-c3ccccc3)c(C)c12 (centres unmarked)	-5.97%
COc1cc(/C=C(\C#N)C(=O)Nc2ccccc2)ccc1OCCN1CCOCC1	-21.7%
O=C(COc1coc(CN2CCN(c3ccc(F)cc3)CC2)cc1=O)NC1CCCC1	-53.1%
CCC(C)(C)n1nnnc1C(c1ccc(C)cc1)N1CCSCC1 (centres unmarked)	-55.1%
O=C(/C=C/c1c(F)cccc1Cl)c1ccc(O)cc1	1.1%
COC(=O)c1c(NC(=O)C(=O)N2CCOCC2)sc2c1CCCC2	7.47%
O=C(Nc1cccc(C(F)(F)F)c1)C1CCCN(c2ncccn2)C1 (centres unmarked)	-53.4%
CCc1cccc(NC(=O)c2cnn(-c3ccccc3)c2C)c1	-56%
CC(C)C(c1nnnn1Cc1ccc(F)cc1)N1CCN(C2CCCCC2)CC1 (centres unmarked)	-61.3%
CC(C)(C)OC(=O)N1CCC(c2c(C(=O)N3CCN(C(=O)c4ccco4)CC3)cnn2-c2ccc(F)cc2F)CC1	-19.6%
COc1ccc(C)cc1Nc1n[n+](C)c(-c2c3ccccc3cc3ccccc23)s1.[Cl-]	13.3%
COCCCn1c(=NC(C)=O)c(C#N)cc2c(=O)n3cccc(C)c3nc21	-49.7%
CC(=O)N1CCc2cc(S(=O)(=O)NC(CC(C)C)C(=O)N3CCc4ccccc4C3)ccc21 (centres unmarked)	-26.8%
COc1ccc(-c2cc(C(=O)NCc3ccco3)c3ccccc3n2)cc1	-5.84%
CCOc1ccc(-c2nnc3ccc(SCc4ccc(C(=O)OC)o4)nn23)cc1	-24.4%
C/C(=N/NC(=O)c1ccco1)c1cccc(NC(=O)c2ccc(C)o2)c1	-45.4%
Nc1ccc(Br)c[n+]1Cc1cccc2cccnc12.[Br-]	-51.6%
Cc1nc(N2CCN(Cc3ccccc3)CC2)nc2c1C(=O)CC(C)C2 (centres unmarked)	-5.32%
COc1ccc(-c2[nH]ncc2CN(C)Cc2cccnc2)c(F)c1	-1.66%
CC1(C)NC(=O)N(CC(=O)NNC(=O)c2ccccc2F)C1=O	3.42%
CC(C)(C)OC(=O)NCCc1nnc(S(=O)(=O)Cc2ccc(Cl)cc2Cl)o1	-5.97%
O=C(CCCSc1nc2ccccc2[nH]1)N1CCN(c2ccccc2)CC1	-60.2%
Brc1ccccc1OCCNCc1ccccc1.O=C(O)C(=O)O	-29.8%
COc1ccc(CNCCc2ccc(Cl)cc2)c(OC)c1OC.O=C(O)C(=O)O	-51.6%

SMILES	hERG current change (%, negative = inhibition) at 10uM
CN(C)C(=O)c1ccc2c3c(cccc13)CC2	24.6%
O=[N+]([O-])c1ccc(CN2CCCCCC2)cc1	-32.8%
CCCC(=O)N1CCN(c2nnc(-c3ccc(C)cc3)c3ccccc23)CC1	-81.1%
COc1cc(C(c2nnnn2C(C)(C)C)N2CCN(c3nc4ccccc4s3)CC2)ccc1O (centres unmarked)	-28.1%
COc1ccccc1NC(=O)/C(C#N)=C/c1ccc(OCCN2CCOCC2)c(OC)c1	-6.48%
Cc1cc([N+](=O)[O-])nn1CC(=O)Nc1sc2c(c1C(N)=O)CCCC2	7.62%
Cc1ccc(NC(=O)[C@H](C)NC(=O)C2CCN(C(=O)[C@@H](N)CC(C)C)CC2)cc1.Cl	7.29%
COc1ccccc1NS(=O)(=O)c1cc(-c2cnc(C3CC3)o2)ccc1C	3.37%
O=C(CSc1nnc(NC(=O)C2CC(=O)N(c3ccccc3)C2)s1)NCc1ccco1 (centres unmarked)	16.9%
CN1CCN(C(=O)/C=C\c2ccc(Cl)cc2)CC1	-41%
CCc1sc(C(=O)N2CCC3(CC2)OCCO3)cc1Br	-7.08%
CCOc1ccc(Nc2nc(NCC3CCCO3)c3ccccc3n2)cc1.Cl (centres unmarked)	-72.3%
Cc1cccc(-c2nc3ccccc3c(=O)n2NC(=O)/C=C/c2ccc([N+](=O)[O-])cc2)c1	-60.7%
COc1cc(NC(=O)CN2C3CCC2CC(O)(c2cccnc2)C3)cc(OC)c1 (centres unmarked)	-60.9%
COc1cccc2c(N/N=C/c3ccccc3)cc(C)nc12	-9.04%
CCN(CC)CCN(C(=O)c1c(F)cccc1F)c1nc2cc(C)cc(C)c2s1.Cl	-11.1%
CN(c1ccc(OCC(=O)N2CCCCC2)cc1)S(=O)(=O)c1cccs1	-11.2%
Cc1cc(C)c2sc(N(CCCN(C)C)C(=O)c3ccc(S(=O)(=O)N4CCc5ccccc5C4)cc3)nc2c1.Cl	4.44%
CCCN(CC(=O)Nc1ccccc1OC)C(=O)CCNC(=O)c1ccccc1OC	-2.16%
N#Cc1cnn2c(C(F)(F)F)c3c(nc12)CCCC3	-5.18%
COc1cc(Cl)ccc1OCc1cc(C(=O)NC(C)Cc2cccnc2)no1 (centres unmarked)	-30.7%
COc1ccccc1NC(=O)CN1CCN(CC(=O)Nc2ccc(S(N)(=O)=O)cc2)CC1	-27.8%
CC(=O)Nc1nc(-c2ccc(Cl)cc2)nc(C)c1C(C)=O	-19.8%
CC1Cc2ccccc2N1C(=O)CSc1nn2c(=O)c(C(C)(C)C)nnc2s1 (centres unmarked)	0.00368%
COc1ccccc1N1CCN(C(=O)CN2C(=O)c3cccc4cccc(c34)C2=O)CC1	16.9%
COCC(C)N=C1NN=C(c2cc(C)n(Cc3ccccc3Cl)c2C)CS1 (centres unmarked)	-9.9%
